Screening data deposited in PubChem by Broad Institute.
The list is not random: actives were taken first. Their share in the collection is about 1.4%.
ARNT-TACC3 inh: disrupts binding between human ARNT and TACC3 | AlphaScreen His-ARNT PAS-B/GST-TACC3 binding, luminescence; TACC3 fragment carries E629A point mutation | inhibition, % at 9.99 µM | 390,000 tested, 0.66% active;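 active = mean inhibition of replicates at least 50% and at least half of replicates each reaching 50%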;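 also: 0% = complete ARNT plus TACC3 wells and 100% = ARNT alone without TACC3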
PglD DTNB: blocks C. jejuni PglD acetyltransferase activity | purified PglD enzyme, DTNB colorimetric CoA detection | inhibition, % at 12.5 µM | 360,000 tested, 0.098% active | AID 602405; in the data active = inhibition above about 16%, passing the limit was not always enough
CFTR F508del cor: CFTR F508del correction in bronchial cells; 350,000 tested, 0.36% active; CFBE cells, YFP halide quenching; stimulated with forskolin plus potentiator P3; % fluorescence drop versus neutral controls; activity (quench increase), % at 7.58 µM; AID 720511;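 active = mean added fluorescence quench of at least 8% versus neutral control, with both replicates also reaching 8%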;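 also: cells transiently co-express mutant CFTR-F508del with the halide-sensitive YFP; corrector assay measuring rescue of mutant channel to the surface after 24 h compound exposure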
Statin myotox sup: protects C2C12 myotubes from simvastatin toxicity; ATP luminescence, 48 h; scaled: DMSO 0, geranylgeraniol control 100; rescue of ATP level, % at 7.49 µM; 330,000 tested, 0.78% active;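 active = mean ATP rescue above about 67%, or every replicate alone reaching that limit, limit read from the data, passing the limit was not always enough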;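 also: myotubes were challenged with 10 µM simvastatin during compound exposure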
* = called active by the depositor; u = inconclusive; x = not tested or not shown.

SMILES | ARNT-TACC3 inh | PglD DTNB | CFTR F508del cor | Statin myotox sup
CCC(=O)Nc1nnc(-c2ccco2)o1 | 7.7 | -2.1 | -0.7 | -8.7
CO[C@@H]1CN(C)C(=O)c2ccc(NC(=O)c3ccc(F)cc3)cc2OC[C@@H](C)N(C(C)=O)C[C@@H]1C | x | 0.1 | 1.9 | -1.5
COc1ccc(S(=O)(=O)N2CC[C@@H]3[C@@H](CO)N(C)c4ccc(-c5ccc(F)cc5)cc4[C@@H]32)cc1 | 19.5 | -7.4 | 12.1* | 8.8
O=C(C[C@@H]1C[C@H]2c3cc(NC(=O)c4ccc5c(c4)OCO5)ccc3O[C@H]2[C@H](CO)O1)NCc1cccnc1 | 22.3 | 4.0 | -3.5 | 18.3
C[C@H]1CN([C@@H](C)CO)C(=O)c2cccc(NS(=O)(=O)c3ccc(Cl)cc3)c2O[C@H]1CN(C)Cc1ccc(-c2ccccc2)cc1 | 29.7 | 6.8 | 1.9 | u
COc1cc(NC(=O)c2cnc(N)s2)cc(C(=O)Nc2cccc(C(F)(F)F)c2)c1 | x | -2.0 | -1.6 | -13.0
COc1cc(O)c(/C=N/NC(=O)c2ccncc2)c(OC)c1[N+](=O)[O-] | 65.1* | x | 2.2 | x
COc1cccc(OC)c1C(=O)N1CCN(S(=O)(=O)c2ccc(C)cc2)CC1 | -3.1 | 4.5 | x | 126.1*
CC1CCC/C(=C\Nc2ccc(O)cc2)C1=O (configuration not stated) | 20.7* | -1.5 | x | 5.4
COC(=O)C[C@@H]1CC[C@H]2[C@@H](COc3ccc(NS(=O)(=O)c4ccccc4Cl)cc3C(=O)N2C)O1 | -3.8 | 7.8 | x | 8.8
CO[C@@H]1CN(C)C(=O)c2cc(NC(=O)C3CCOCC3)ccc2OC[C@@H](C)N(Cc2nccs2)C[C@H]1C | -0.5 | 1.9 | 1.8 | 15.5
O=c1cc(-c2ccccc2)[nH]c2ccc(F)cc12 | -9.9 | 3.9 | 8.6* | -44.4
CC(C)NC(=O)N(C)C[C@@H]1OCCCC[C@@H](C)Oc2ccc(NC(=O)C3CCCCC3)cc2C(=O)N([C@H](C)CO)C[C@@H]1C | -2.6 | 3.3 | 1.0 | x
CS(=O)(=O)N(CC(=O)NCc1ccco1)c1ccc(OCc2ccccc2)cc1 | x | -8.1 | -0.8 | 123.1*
C[C@@H]1CN([C@H](C)CO)C(=O)c2cc(NS(=O)(=O)c3ccc(F)cc3)ccc2O[C@@H](C)CCCCO[C@H]1CN(C)S(=O)(=O)c1cccs1 | -1.9 | 1.4 | -1.7 | x
CN(C)c1ccc2c(c1)[C@@H]1C[C@@H](CC(=O)N3CCCCC3)O[C@H](CO)[C@@H]1O2 | x | x | 0.8 | x
O=C(C[C@H]1C=C[C@H](NC(=O)CC2CC2)[C@H](CO)O1)NCc1ccccc1 | x | x | -0.9 | x
O=C(Nc1ccc2oc(-c3ccncc3)nc2c1)c1ccc([N+](=O)[O-])o1 | -2.3 | 5.5 | -7.1 | 145.5*
COc1ccc(S(=O)(=O)N(C)C[C@@H]2OCCCC[C@@H](C)Oc3ccc(NC(=O)Nc4c(C)noc4C)cc3C(=O)N([C@H](C)CO)C[C@H]2C)cc1 | -0.8 | 3.6 | 1.4 | 24.1
CCOC(=O)C1CCN(C=Nc2cc(C)on2)CC1 | -2.9 | -0.2 | x | 147.2*
Cc1ccc(C)c(CSc2nc3[nH]ncc3c(=O)[nH]2)c1 | 1.3 | x | 16.5* | x
COc1ccc(N(CC(=O)NCc2ccco2)S(C)(=O)=O)cc1 | 0.7 | -2.5 | x | 3.3
CCCc1sc(N/N=C/c2ccccn2)nc1-c1ccc(Br)cc1 | 33.1* | 0.0 | -1.0 | -165.0
CNC[C@H]1Oc2cc(C#CC(C)(C)O)ccc2S(=O)(=O)N([C@H](C)CO)C[C@@H]1C | -2.0 | 1.3 | -0.8 | -3.7
CO[C@@H]1CN(C)C(=O)c2ccc(NS(C)(=O)=O)cc2OC[C@@H](C)N(CCC(F)(F)F)C[C@@H]1C | -3.3 | 0.8 | -0.4 | 1.9
SMILES | ARNT-TACC3 inh | PglD DTNB | CFTR F508del cor | Statin myotox sup
O=C(C[C@H]1CC[C@H](NC(=O)C2CCOCC2)[C@@H](CO)O1)Nc1ccc(-c2ccccc2)cc1 | -0.4 | 0.3 | 0.4 | -4.3
CCS(=O)(=O)N[C@H]1C=C[C@@H](CC(=O)NCc2ccc(F)cc2)O[C@H]1CO | -0.6 | -0.5 | 3.0 | 7.4
Cc1[nH][nH]c(=O)c1C(c1ccc(-c2cccc(Cl)c2)o1)c1c(C)[nH][nH]c1=O | 49.7* | -0.3 | x | 3.7
C[C@@H]1CN([C@@H](C)CO)C(=O)c2cc(NC(=O)c3ccncc3)ccc2O[C@@H](C)CCCCO[C@@H]1CN(C)Cc1ccc(C(F)(F)F)cc1 | 0.1 | -2.4 | -2.1 | 120.6*
COc1ccc(NC(=O)CSc2c(C)nn(-c3nnc(C)c(=O)[nH]3)c2C)cc1 | 60.4* | -0.2 | x | 0.3
CNC(=S)N/N=C/c1cc(Br)cc(Br)c1O | 47.6* | x | x | x
COc1cc([N+](=O)[O-])cc(/C=N/NC(=O)c2cncc(Br)c2)c1O | 69.0* | -5.2 | 0.1 | 30.3
CCCn1nc(C(=O)Nc2nc(-c3ccccn3)cs2)c2ccccc2c1=O | 50.5* | -1.7 | 5.7 | -218.7
COc1cccc(/C=N/NC(=O)c2ccc([N+](=O)[O-])cc2Cl)c1O | 59* | x | x | x
c1cncc(Oc2cccc(Oc3cccnc3)c2)c1 | -2.9 | -10.8 | x | 107.7*
COc1cccc(/C=N/NC(=O)C[n+]2ccccc2)c1O | 67.3* | x | x | x
COc1cc(C(=O)Nc2ccc3c(c2)CCN3C(C)=O)cc(OC)c1OC | -3.7 | x | 11.5* | x
C=C(C)C(=O)OCCCCCCOc1ccc(C(=O)O)cc1 | -4.2 | 3.5 | x | 97.0*
